Reference: PubChem BioAssay (NCATS)
Records with an inconclusive call do not appear. Calls of active or inactive are those of the source. The call rests on the fitted dose curve; in most records, active means well fitted curve in the direction sought with a large enough effect; inconclusive means small, poorly fitted or top-dose-only effect, or another doubt; inactive means no such curve, though single readings can be large; an effect the other way counts as inactive or inconclusive.

Columns and labels:
NIH3T3 = assay: qHTS assay to identify novel small-molecules to repurpose for Merkel cell carcinoma treatment (AID 1296009); conditions: MCC and control cell lines, CellTiter-Glo viability, 72 h; at 44.8 µM (top of the series) unless noted; further: nearly all actives have a fitted effect of over 60% in size
Procedure, shortened: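 72 hr, 37 degree celsius; NPC 8-pt / MIPE 11-pt dose response; compound pinned in DMSO; CellTiter-Glo, 10 min RT, luminescence; normalized to no-cell and DMSO controls.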

C33A = assay: Primary qHTS to identify gynecologic anti-cancer compounds using libraries of approved drugs and bioactive compounds (AID 1345084); conditions: Gynecologic cancer cell panel viability, ATPlite luminescence, 48 h; series mostly up to 57.5 µM; further: on the % scale 0 is the no-effect control and ±100 the full control effect; nearly all actives have a fitted effect of over 55% in size
Procedure, shortened: (§1)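 In this quantitative HTS, cell killing is estimated from loss of ATP-dependent luciferase light. Cells see five compound concentrations over a 48 h exposure.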

CAOV3 = assay: as above; conditions: Gynecologic cancer cell panel viability, ATPlite luminescence, 48 h; series mostly up to 57.5 µM
Procedure, shortened: as §1

CASKI = assay: as above; conditions: Gynecologic cancer cell panel viability, ATPlite luminescence, 48 h; series mostly up to 57.5 µM
Procedure, shortened: as §1

Es-2 = assay: as above; conditions: Gynecologic cancer cell panel viability, ATPlite luminescence, 48 h; series mostly up to 57.5 µM
Procedure, shortened: as §1

HeLa = assay: as above; conditions: Gynecologic cancer cell panel viability, ATPlite luminescence, 48 h; series mostly up to 57.5 µM
Procedure, shortened: as §1

Hek293T = assay: as above; conditions: Gynecologic cancer cell panel viability, ATPlite luminescence, 48 h, control line for the selectivity index; series mostly up to 57.5 µM
Procedure, shortened: as §1

JEG-3 = assay: as above; conditions: Gynecologic cancer cell panel viability, ATPlite luminescence, 48 h; series mostly up to 57.5 µM
Procedure, shortened: as §1

OV90 = assay: as above; conditions: Gynecologic cancer cell panel viability, ATPlite luminescence, 48 h; series mostly up to 57.5 µM
Procedure, shortened: as §1

PA-1 = assay: as above; conditions: Gynecologic cancer cell panel viability, ATPlite luminescence, 48 h; series mostly up to 57.5 µM
Procedure, shortened: as §1

SKOV3 = assay: as above; conditions: Gynecologic cancer cell panel viability, ATPlite luminescence, 48 h; series mostly up to 57.5 µM
Procedure, shortened: as §1

Tov-21-G = assay: as above; conditions: Gynecologic cancer cell panel viability, ATPlite luminescence, 48 h; series mostly up to 57.5 µM
Procedure, shortened: as §1

Tov112D = assay: as above; conditions: Gynecologic cancer cell panel viability, ATPlite luminescence, 48 h; series mostly up to 57.5 µM
Procedure, shortened: as §1

COc1cc(C)c(C(=O)NC2C(C)OC(OC3CCC(C)C4C3C=C(C)C3/C(C)=C\CC/C(C)=C/C5(C)C=C(C(=O)O)C(C)CC56OC(=O)/C(=C(\O)C34C)C6=O)C(O)C2(C)O)c(O)c1 (stereo not given)
inactive: outcome (NIH3T3) inactive [at 9.27 µM] | activity change, negative = cytotoxicity (C33A) 8.62% [at 11.6 µM] | activity change, negative = cytotoxicity (CAOV3) 11.9% [at 11.6 µM] | activity change, negative = cytotoxicity (CASKI) 23.4% [at 11.6 µM] | activity change, negative = cytotoxicity (Es-2) -2.46% [at 11.6 µM] | activity change, negative = cytotoxicity (HeLa) 2.6% [at 11.6 µM] | activity change, negative = cytotoxicity (Hek293T) 9.94% [at 11.6 µM] | activity change, negative = cytotoxicity (JEG-3) 4.16% [at 11.6 µM] | activity change, negative = cytotoxicity (OV90) 6.29% [at 11.6 µM] | activity change, negative = cytotoxicity (PA-1) -2.04% [at 11.6 µM] | activity change, negative = cytotoxicity (SKOV3) -10.1% [at 11.6 µM] | activity change, negative = cytotoxicity (Tov-21-G) 4.24% [at 11.6 µM] | activity change, negative = cytotoxicity (Tov112D) 8.49% [at 11.6 µM]

CC1=CC(=O)CC(C)(C)C1/C=C/C(C)OC1OC(COC2OCC(O)C(O)C2O)C(O)C(O)C1O (stereo not given)
inactive: outcome (NIH3T3) inactive [at 17.4 µM] | Potency (C33A) | Potency (CAOV3) | outcome (CASKI) | Potency (Es-2) | Potency (HeLa) | Potency (Hek293T) | Potency (JEG-3) | Potency (OV90) | Potency (PA-1) | Potency (SKOV3) | Potency (Tov-21-G) | Potency (Tov112D)

Cc1occc(=O)c1O[C@@H]1O[C@H](CO)[C@@H](O)[C@H](O)[C@H]1O
inactive: outcome (NIH3T3) | Potency (C33A) | Potency (CAOV3) | outcome (CASKI) | Potency (Es-2) | Potency (HeLa) | Potency (Hek293T) | Potency (JEG-3) | Potency (OV90) | Potency (PA-1) | Potency (SKOV3) | Potency (Tov-21-G) | Potency (Tov112D)

COc1cc(C(=O)OCC2=CCC3C(C(=O)O)=COC(O[C@@H]4O[C@H](CO)[C@@H](O)[C@H](O)[C@H]4O)C23)ccc1O (stereo not given in full)
inactive: outcome (NIH3T3) inactive [at 17.4 µM] | Potency (C33A) | Potency (CAOV3) | outcome (CASKI) | Potency (Es-2) | Potency (HeLa) | Potency (Hek293T) | Potency (JEG-3) | Potency (OV90) | Potency (PA-1) | Potency (SKOV3) | Potency (Tov-21-G) | Potency (Tov112D)

C=C1CC[C@@H]2C(C)(C)CCC[C@@]2(C)[C@@H]1CC/C(=C/C(=O)OC)COC(C)=O
inactive: outcome (NIH3T3) | Potency (C33A) | Potency (CAOV3) | outcome (CASKI) | Potency (Es-2) | Potency (HeLa) | Potency (Hek293T) | Potency (JEG-3) | Potency (OV90) | Potency (PA-1) | Potency (SKOV3) | Potency (Tov-21-G) | Potency (Tov112D)

CC1=C2C(=O)C=C(CO)C2C2OC(=O)C(CS(=O)(=O)O)C2C(OC(=O)Cc2ccc(O)cc2)C1 (stereo not given)
inactive: outcome (NIH3T3) inactive [at 17.4 µM] | Potency (C33A) | Potency (CAOV3) | outcome (CASKI) | Potency (Es-2) | Potency (HeLa) | Potency (Hek293T) | Potency (JEG-3) | Potency (OV90) | Potency (PA-1) | Potency (SKOV3) | Potency (Tov-21-G) | Potency (Tov112D)

CC(=O)/C=C/C1(O)C(C)(C)CC(O)CC1(C)O (stereo not given)
inactive: outcome (NIH3T3) | Potency (C33A) | Potency (CAOV3) | outcome (CASKI) | Potency (Es-2) | Potency (HeLa) | Potency (Hek293T) | Potency (JEG-3) | Potency (OV90) | Potency (PA-1) | Potency (SKOV3) | Potency (Tov-21-G) | Potency (Tov112D)

C/C(=C\C(=O)C[C@@]12C(=O)O[C@]3(C)CC[C@H]1C[C@H]23)C(N)=O
inactive: outcome (NIH3T3) | Potency (C33A) | Potency (CAOV3) | outcome (CASKI) | Potency (Es-2) | Potency (HeLa) | Potency (Hek293T) | Potency (JEG-3) | Potency (OV90) | Potency (PA-1) | Potency (SKOV3) | Potency (Tov-21-G) | Potency (Tov112D)

CC[C@@H](Nc1c(Nc2cccc(C(=O)N(C)C)c2O)c(=O)c1=O)c1ccc(C)o1
inactive: outcome (NIH3T3) | Potency (C33A) | Potency (CAOV3) | outcome (CASKI) | Potency (Es-2) | Potency (HeLa) | Potency (Hek293T) | Potency (JEG-3) | Potency (OV90) | Potency (PA-1) | Potency (SKOV3) | Potency (Tov-21-G) | Potency (Tov112D)

Cc1c(O)cc2c(c1O)COC1(O)CCCOC21 (stereo not given)
inactive: outcome (NIH3T3) | Potency (C33A) | Potency (CAOV3) | outcome (CASKI) | Potency (Es-2) | Potency (HeLa) | Potency (Hek293T) | Potency (JEG-3) | Potency (OV90) | Potency (PA-1) | Potency (SKOV3) | Potency (Tov-21-G) | Potency (Tov112D)
